Experimental data as given in PubChem BioAssay.

Assay: small-molecule binders of probe aNOTCH3, primary screen, biochemical, small-molecule microarray, 635/667 nm fluorescence (AID 1120);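 note: probe is a biotin-tagged antibody raised against NOTCH3 rather than NOTCH3 protein; score merges spot fluorescence near 667 nm with spot signal to noise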
Details: higher = more signal

Row | SMILES | composite z-score
1 | CCCN1C(=O)[C@@]2(Cc3ccccc3)N=C(c3ccc(OCCCO)cc3)O[C@H]2c2ccccc21 | 0.204
2 | O=C1c2ccccc2[C@](Cc2ccccc2I)(C(=O)NCC(F)(F)F)[C@H](c2ccc(CO)cc2)N1Cc1ccccc1 | -0.0183
3 | COc1ccc([Si](C)(C)[C@@H]2[C@@H](CC(=O)N(CCO)Cc3ccccc3)O[C@]3(C(=O)N(C)c4c(Br)cc(C)cc43)[C@H]2C)cc1 | -0.0918
4 | CCOC(=O)C[C@H]1[C@H](OC(=O)Cc2ccc3c(c2)OCO3)[C@@H](NC(=O)c2ccccc2)c2cc(OCCCO)ccc2N1C(=O)c1ccc2ccccc2n1 | -0.226
5 | COC(=O)[C@]1(Cc2ccccc2CN=[N+]=[N-])N=C(c2ccc(OCCCO)cc2)O[C@@H]1c1ccccc1 | -0.122
6 | CN(C)CCCC[C@@H]1NC(=O)[C@H]2C[C@@H](C(=O)NCCCCCCNC(=O)CS)[C@@H](c3ccc(O)cc3)N2C1=O | -0.159
7 | O=C(O)[C@]1(CCS(=O)(=O)c2ccccc2)N=C(c2ccc(OCCCO)cc2)O[C@@H]1c1ccccc1 | 0.196
8 | C=CCC(OC(C)=O)[C@@H]1[C@@H](N(Cc2cccc3ccccc23)C(=O)c2ccc(C)cc2)c2cc(OCCCO)ccc2N1C(=O)c1ccc2ccccc2c1 (stereo partly specified) | 0.0311

Assay: small-molecule binders of probe aNOTCH2, primary screen, biochemical, small-molecule microarray, 635/667 nm fluorescence (AID 1121);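 note: score merges feature fluorescence read at 667 nm with its signal to noise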
Details: higher = more signal

Row | SMILES | composite z-score
9 | C[C@@H]1ON(c2ccccc2)[C@H](c2ccccc2)[C@H]1C(=O)N1C(=O)OC[C@H]1Cc1ccccc1 | -0.14
10 | COCCCNC(=O)[C@@H]1c2ccccc2C(=O)N(c2ccc(C)cn2)[C@H]1c1ccc(CO)cc1 | -0.18
11 | CC(=O)NCCCC[C@@H]1NC(=O)[C@H]2C[C@@H](C(=O)NCCCCCN)[C@@H](c3cccc(OCCO)c3)N2C1=O | -0.0878
12 | C=CCOC(=O)[C@@H]1[C@H]2C(=O)O[C@H](c3ccccc3)[C@H](c3ccccc3)N2[C@H](c2ccc(OCCOC(=O)[C@H]3C[C@H]4C(=O)N[C@@H](Cc5ccccc5)C(=O)N4[C@H]3c3cccc(OCCO)c3)cc2)[C@@]12C(=O)Nc1ccc(I)cc12 | -0.103
13 | O=C(Nc1cc(Br)ccc1C(=O)NCc1cccc(O)c1)c1ccccc1 | -0.0901
14 | CC(C)CCC[C@@H](C)[C@H]1CC[C@@]2(C)C3=C(CC[C@]12C)[C@@]1(C)CC[C@H](OC(=O)C(C)(C)C)C(C)(C)C1CC3 (stereo partly specified) | -0.191
15 | COC(=O)[C@@]1(Cc2ccccc2)[C@H]2c3cc(C(=O)N(C)C)n(Cc4ccc(O)c(OC)c4)c3C[C@H]2CN1C(=O)c1ccccc1 | -0.246
16 | CC(C)C[C@H]1NC(=O)[C@H](C)NC(=O)[C@@]23C(=O)N[C@@H](Cc4ccccc4)C2[C@H](C)[C@@]2(C)O[C@H]2C3/C=C/C/C=C\CNC1=O (stereo partly specified) | -0.172
17 | NCCCCCCNC(=O)[C@H]1C[C@H]2C(=O)N3CCC[C@H]3C(=O)N2[C@H]1c1ccc(O)cc1 | -0.201
18 | COC(=O)C(CC#Cc1ccc2c(c1)[C@]1(C(=O)N2)[C@H](c2ccc(OCCO)cc2)N2[C@H](c3ccccc3)[C@H](c3ccccc3)OC(=O)[C@H]2[C@@H]1C(=O)O)C(=O)OC | 0.224
19 | O=C1O[C@H](c2ccccc2)[C@H](c2ccccc2)N2[C@H]1[C@@H](C(=O)N1CCN(c3ncccn3)CC1)[C@]1(C(=O)Nc3ccc(C#CCCO)cc31)[C@H]2c1ccc(OCCO)cc1 | -0.0633
20 | NC(=O)NCC#Cc1ccc2c(c1)[C@]1(C(=O)N2)[C@H](c2ccc(OCCO)cc2)N2[C@H](c3ccccc3)[C@H](c3ccccc3)OC(=O)[C@H]2[C@@H]1C(=O)N1CCCCCCC1 | 1.13
21 | CN(C)C(=O)[C@@]1(CCS(=O)(=O)c2ccccc2)N=C(c2ccc(OCCCO)cc2)O[C@H]1c1ccccc1CN=[N+]=[N-] | -0.0478
22 | COc1ccc(CCNC(=O)[C@@H]2c3ccccc3C(=O)N(Cc3ccccc3C(F)(F)F)[C@H]2c2ccc(CO)cc2)cc1 | -0.0664
23 | O=C1O[C@H](c2ccccc2)[C@H](c2ccccc2)N2[C@H]1[C@@H](C(=O)NC[C@H](O)c1ccccc1)[C@]1(C(=O)Nc3ccccc31)[C@H]2c1ccccc1OCCO | -0.138
24 | C=C(CCCC)/C(=C/C[C@H](OC(=O)c1ccncc1)c1ccc(CO)o1)c1cc(C(=O)OC)ccc1OC | -0.0534
25 | CCCCCCCCCCC(O)C1C=CC2C(=O)NC(=O)C2N1Nc1ccccn1 (stereo unspecified) | 0.0118
26 | COC(=O)[C@@]1(Cc2ccc(OC)cc2)[C@H]2c3cc(C(=O)N4CCCC4)n(Cc4ccc(C)o4)c3C[C@H]2CN1C(=O)c1ccccc1 | 0.0489
